PubChem BioAssay (EPA / NIEHS)
Records with an inconclusive call do not appear. Calls of active or inactive are those of the source. How the source made its calls: active means hit-call score of the fitted dose curve at least 0.9, where 1 is the maximum; inconclusive means response in the unintended direction; inactive means score below 0.9.

Columns and labels:
[1] = TOX21_p53_BLA_p3_viability: Viability Assessment in the Tox21 HCT-116 p53 Agonism Beta-lactamase Assay, Phase 3 (AID 2283593);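 further: cells exposed to compound for 16 h before reading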
Summary of the method: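 HCT116 cells, 4000/well, dosed 5 h after plating by pin transfer (217-fold dilution from DMSO stock) and incubated 16 h at 37C, 5% CO2. Viability read as ATP luminescence with CellTiter-Glo after 30 min at room temperature.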

[2] = biological target: Cellular tumor antigen p53 (Homo sapiens) (UniProt P04637); test: TOX21_p53_BLA_p3_ratio: Tox21 HCT-116 p53 Agonism Beta-lactamase Assay, Ratio, Phase 3 (AID 2283596)
Cellular tumor antigen p53 (Homo sapiens), sequence (P04637 whole entry, looked up): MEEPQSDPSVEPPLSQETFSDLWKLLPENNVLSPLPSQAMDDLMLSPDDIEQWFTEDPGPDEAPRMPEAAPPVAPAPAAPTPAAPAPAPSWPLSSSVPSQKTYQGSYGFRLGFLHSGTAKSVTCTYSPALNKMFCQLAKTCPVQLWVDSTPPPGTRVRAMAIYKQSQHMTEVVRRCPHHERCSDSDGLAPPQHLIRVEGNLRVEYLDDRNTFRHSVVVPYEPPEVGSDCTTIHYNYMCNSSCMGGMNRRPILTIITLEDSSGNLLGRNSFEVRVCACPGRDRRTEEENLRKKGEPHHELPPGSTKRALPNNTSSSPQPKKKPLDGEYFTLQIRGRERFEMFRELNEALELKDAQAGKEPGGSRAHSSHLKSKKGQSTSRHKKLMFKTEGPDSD
Summary of the method: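 Cells were seeded at 4000/well, rested 5 h at 37C, then dosed with DMSO compound solutions (217-fold dilution) for 16 h. CCF4-AM substrate was loaded for 2 h at room temperature, and the 460/530 nm emission ratio was fitted for gain of signal versus DMSO.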

[3] = biological target: Cellular tumor antigen p53 (Homo sapiens) (UniProt P04637); test: TOX21_p53_BLA_p5_ratio: Tox21 HCT-116 p53 Agonism Beta-lactamase Assay, Ratio, Phase 5 (AID 2283599)
Summary of the method: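 HCT-116 p53-bla cells (4000/well) plated 5 h, dosed with compound (217-fold DMSO dilution) for 16 h at 37 C; CCF4-AM substrate 2 h at room temperature. Activity is the 460/530 nm emission ratio (405 nm excitation), fitted in gain-of-signal direction versus DMSO.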

[4] = biological target: Cellular tumor antigen p53 (Homo sapiens) (UniProt P04637); test: TOX21_p53_BLA_p4_ratio: Tox21 HCT-116 p53 Agonism Beta-lactamase Assay, Ratio, Phase 4 (AID 2283601)
Summary of the method: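 HCT-116 p53 beta-lactamase reporter cells (4000/well) preincubated 5 h, then compound (217-fold dilution of DMSO stock) for 16 h at 37C. CCF4-AM substrate added 2 h at room temperature; 460/530 nm emission ratio fitted upward versus DMSO.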

[5] = TOX21_p53_BLA_p4_viability: Viability Assessment in the Tox21 HCT-116 p53 Agonism Beta-lactamase Assay, Phase 4 (AID 2283597);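 further: hits lower the luminescence signal meaning cytotoxicity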
Summary of the method: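 Cytotoxicity was inferred from loss of CellTiter-Glo luminescence. HCT116 cells had been dosed with compounds after 5 h plating, incubated 16 h at 37C and 5% CO2, and exposed to the CCF4-AM substrate for 2 h.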

[6] = TOX21_p53_BLA_p5_viability: Viability Assessment in the Tox21 HCT-116 p53 Agonism Beta-lactamase Assay, Phase 5 (AID 2283600)
Summary of the method: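 Luciferase-coupled ATP quantitation of cells treated for 16 h (37C, 5% CO2) with test chemicals delivered in DMSO via a 217-fold dilution; 4000 cells/well; reagent incubated 30 min at room temperature before luminescence reading.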

**Q.** Which outcome [1] does the source give for `O=C([O-])c1ccccn1.O=C([O-])c1ccccn1.O=C([O-])c1ccccn1.[Cr+3]` here?
**A.** inactive

**Q.** And the outcome [2]?
**A.** inactive

**Q.** What about the outcome [3] of the same compound?
**A.** inactive

**Q.** What about the outcome [4] of the same compound?
**A.** inactive

**Q.** What does the source list for `O=C1CC(=O)NC(=O)N1`?
**A.** outcome [1]: inactive; outcome [5]: inactive; outcome [3]: inactive; outcome [4]: inactive

**Q.** Which outcome [1] does the source give for `CC1NCCOC1c1ccccc1` (stereo not given) here?
**A.** inactive

**Q.** And the outcome [2]?
**A.** inactive

**Q.** What about the outcome [6] of the same compound?
**A.** inactive

**Q.** And the outcome [4]?
**A.** inactive

**Q.** Which AC50 [1] does the source give for `CCCCCCC(=O)O[C@H]1CC[C@H]2[C@@H]3CC[C@H]4CC(=O)C=C(C)[C@]4(C)[C@H]3CC[C@]12C` here?
**A.** 37 µM (active)

**Q.** What about the outcome [2] of the same compound?
**A.** inactive

**Q.** What about the outcome [3] of the same compound?
**A.** inactive

**Q.** What about the outcome [6] of the same compound?
**A.** inactive

**Q.** What about the outcome [4] of the same compound?
**A.** inactive

**Q.** Which results are given for `CC(C)c1ccc(NC(=O)N(C)C)cc1`?
**A.** outcome [1]: inactive; outcome [2]: inactive; outcome [5]: inactive; outcome [3]: inactive; outcome [6]: inactive; outcome [4]: inactive

**Q.** With `N#CCc1ccccc1` as the compound, how does the outcome [1] read?
**A.** inactive

**Q.** And the outcome [2]?
**A.** inactive

**Q.** What about the outcome [5] of the same compound?
**A.** inactive

**Q.** What about the outcome [3] of the same compound?
**A.** inactive

**Q.** And the outcome [6]?
**A.** inactive

**Q.** What about the outcome [4] of the same compound?
**A.** inactive

**Q.** Which outcome [1] does the source give for `CC1CC(CC2CCC(N)C(C)C2)CCC1N` (stereo not given) here?
**A.** inactive

**Q.** And the outcome [5]?
**A.** inactive

**Q.** And the outcome [6]?
**A.** inactive

**Q.** Which outcome [1] does the source give for `CC(C)NC(C)C` here?
**A.** inactive

**Q.** And the outcome [2]?
**A.** inactive

**Q.** And the outcome [3]?
**A.** inactive

**Q.** What about the outcome [6] of the same compound?
**A.** inactive

**Q.** And the outcome [4]?
**A.** inactive

**Q.** Which outcome [1] does the source give for `CC(N)Cc1ccc(O)cc1` (stereo not given) here?
**A.** inactive

**Q.** And the outcome [2]?
**A.** inactive

**Q.** And the outcome [3]?
**A.** inactive

**Q.** What about the outcome [6] of the same compound?
**A.** inactive

**Q.** What about the outcome [4] of the same compound?
**A.** inactive

**Q.** With `O=C1C(=O)c2cccc3cccc1c23` as the compound, how does the outcome [1] read?
**A.** inactive

**Q.** And the AC50 [5]?
**A.** 33 µM (active)

**Q.** What about the AC50 [4] of the same compound?
**A.** 9.63 µM (active)

**Q.** With `C[N+](C)(C)CCCl` as the compound, how does the outcome [1] read?
**A.** inactive

**Q.** And the outcome [2]?
**A.** inactive

**Q.** And the outcome [4]?
**A.** inactive

**Q.** With `CC1CN1` (stereo not given) as the compound, how does the outcome [1] read?
**A.** inactive

**Q.** And the outcome [2]?
**A.** inactive

**Q.** And the outcome [5]?
**A.** inactive

**Q.** What does the source list for `NC(=S)C(N)=S`?
**A.** outcome [1]: inactive; outcome [2]: inactive; outcome [3]: inactive; outcome [6]: inactive

**Q.** Which outcome [1] does the source give for `C=CCN1CC[C@]23CCCC[C@H]2[C@H]1Cc1ccc(O)cc13` here?
**A.** inactive

**Q.** What about the outcome [2] of the same compound?
**A.** inactive

**Q.** What about the outcome [5] of the same compound?
**A.** inactive

**Q.** And the outcome [6]?
**A.** inactive

**Q.** What about the outcome [4] of the same compound?
**A.** inactive
